Experimental data reported in the supplement of paper PMC11732987, “Enantioselective OTUD7B fragment discovery through chemoproteomics screening and high-throughput optimisation” (Communications Chemistry, 2025).

Tests used:
Assay in all cases: log2 ratio of Biotin-Ahx-Ub-VS probe labelling (fragment/DMSO); higher = less target engagement (more negative = stronger competition), active = hit call of the paper (q ≤ 0.05, log2 ratio ≤ -1)
Conditions in all cases: compound concentration: 200 uM; treatment time: 3 h
USP16 = USP16 (UniProt Q9Y5T5)
Sequence of USP16 (Q9Y5T5 whole entry, looked up, the tested form may be a part): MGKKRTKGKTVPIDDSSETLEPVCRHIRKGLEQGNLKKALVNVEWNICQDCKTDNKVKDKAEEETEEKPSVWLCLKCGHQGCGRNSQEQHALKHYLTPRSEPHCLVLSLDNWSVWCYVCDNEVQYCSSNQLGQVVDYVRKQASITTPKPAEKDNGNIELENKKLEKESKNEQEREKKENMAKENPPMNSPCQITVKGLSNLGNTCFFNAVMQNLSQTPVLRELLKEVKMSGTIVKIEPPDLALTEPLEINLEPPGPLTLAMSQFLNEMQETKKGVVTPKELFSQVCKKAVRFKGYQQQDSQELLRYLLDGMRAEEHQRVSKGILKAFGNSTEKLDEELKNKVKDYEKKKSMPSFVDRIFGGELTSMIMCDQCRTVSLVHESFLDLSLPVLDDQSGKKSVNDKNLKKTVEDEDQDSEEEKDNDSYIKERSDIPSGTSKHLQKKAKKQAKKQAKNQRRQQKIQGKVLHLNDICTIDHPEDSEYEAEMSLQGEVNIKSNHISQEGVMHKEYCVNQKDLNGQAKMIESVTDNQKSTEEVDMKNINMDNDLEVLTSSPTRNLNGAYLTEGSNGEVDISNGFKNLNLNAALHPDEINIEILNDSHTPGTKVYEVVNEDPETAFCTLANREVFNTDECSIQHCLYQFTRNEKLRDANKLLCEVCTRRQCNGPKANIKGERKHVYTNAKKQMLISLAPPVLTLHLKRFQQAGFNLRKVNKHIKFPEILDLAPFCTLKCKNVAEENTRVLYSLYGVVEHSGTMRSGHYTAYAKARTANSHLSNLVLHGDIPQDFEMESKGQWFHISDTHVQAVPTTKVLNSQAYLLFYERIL
Outline: (§1)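 Labelled DUBs were enriched with NeutrAvidin, digested with LysC and trypsin, and run by diaPASEF LC-MS/MS. The labelling used Biotin-Ahx-Ub-VS at 0.5 µM final for 1 h on HEK293T lysate (495 µg per sample) previously treated in triplicate with fragment at 200 µM or vehicle for 3 h. Values are average log2 fragment/vehicle ratios by unpaired t-test on global-median-normalised Spectronaut quantities of proteins with ≥2 unique peptides.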

USP19 = biological target: T1, USP19 (UniProt O94966)
T1 sequence (whole entry): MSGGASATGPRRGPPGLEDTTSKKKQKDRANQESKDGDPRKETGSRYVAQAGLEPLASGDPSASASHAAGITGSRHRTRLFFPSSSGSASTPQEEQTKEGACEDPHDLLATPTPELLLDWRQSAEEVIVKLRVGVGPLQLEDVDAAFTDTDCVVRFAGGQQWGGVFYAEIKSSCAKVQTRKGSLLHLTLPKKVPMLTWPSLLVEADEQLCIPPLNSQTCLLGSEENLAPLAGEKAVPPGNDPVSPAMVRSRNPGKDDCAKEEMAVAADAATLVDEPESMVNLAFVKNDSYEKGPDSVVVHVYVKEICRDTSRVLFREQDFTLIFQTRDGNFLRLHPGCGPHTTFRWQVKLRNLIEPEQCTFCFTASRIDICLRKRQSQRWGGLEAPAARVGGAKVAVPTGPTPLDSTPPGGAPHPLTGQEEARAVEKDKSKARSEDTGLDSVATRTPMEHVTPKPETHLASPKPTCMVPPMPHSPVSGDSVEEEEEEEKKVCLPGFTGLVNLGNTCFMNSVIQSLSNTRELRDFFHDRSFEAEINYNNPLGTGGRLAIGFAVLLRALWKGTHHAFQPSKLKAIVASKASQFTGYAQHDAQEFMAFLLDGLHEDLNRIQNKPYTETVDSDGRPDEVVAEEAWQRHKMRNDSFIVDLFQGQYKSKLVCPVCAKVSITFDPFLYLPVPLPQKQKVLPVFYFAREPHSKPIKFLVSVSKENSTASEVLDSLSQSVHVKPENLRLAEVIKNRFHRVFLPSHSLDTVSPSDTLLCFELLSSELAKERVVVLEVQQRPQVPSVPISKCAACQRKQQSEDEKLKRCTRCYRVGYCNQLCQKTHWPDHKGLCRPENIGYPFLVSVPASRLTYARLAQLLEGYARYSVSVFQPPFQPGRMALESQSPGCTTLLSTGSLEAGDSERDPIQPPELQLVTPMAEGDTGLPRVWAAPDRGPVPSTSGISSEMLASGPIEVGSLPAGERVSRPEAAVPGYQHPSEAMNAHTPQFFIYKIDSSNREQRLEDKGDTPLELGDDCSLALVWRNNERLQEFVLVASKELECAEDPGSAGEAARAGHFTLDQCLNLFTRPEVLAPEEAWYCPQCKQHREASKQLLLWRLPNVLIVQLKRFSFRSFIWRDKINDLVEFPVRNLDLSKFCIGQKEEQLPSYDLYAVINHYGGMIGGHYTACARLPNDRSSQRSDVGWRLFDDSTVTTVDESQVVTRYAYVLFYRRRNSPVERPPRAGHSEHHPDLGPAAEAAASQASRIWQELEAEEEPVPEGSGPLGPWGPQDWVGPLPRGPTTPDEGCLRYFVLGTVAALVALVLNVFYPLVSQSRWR
Outline: as §1

USP24 = USP24 (UniProt Q9UPU5)
Sequence of USP24 (Q9UPU5 whole entry): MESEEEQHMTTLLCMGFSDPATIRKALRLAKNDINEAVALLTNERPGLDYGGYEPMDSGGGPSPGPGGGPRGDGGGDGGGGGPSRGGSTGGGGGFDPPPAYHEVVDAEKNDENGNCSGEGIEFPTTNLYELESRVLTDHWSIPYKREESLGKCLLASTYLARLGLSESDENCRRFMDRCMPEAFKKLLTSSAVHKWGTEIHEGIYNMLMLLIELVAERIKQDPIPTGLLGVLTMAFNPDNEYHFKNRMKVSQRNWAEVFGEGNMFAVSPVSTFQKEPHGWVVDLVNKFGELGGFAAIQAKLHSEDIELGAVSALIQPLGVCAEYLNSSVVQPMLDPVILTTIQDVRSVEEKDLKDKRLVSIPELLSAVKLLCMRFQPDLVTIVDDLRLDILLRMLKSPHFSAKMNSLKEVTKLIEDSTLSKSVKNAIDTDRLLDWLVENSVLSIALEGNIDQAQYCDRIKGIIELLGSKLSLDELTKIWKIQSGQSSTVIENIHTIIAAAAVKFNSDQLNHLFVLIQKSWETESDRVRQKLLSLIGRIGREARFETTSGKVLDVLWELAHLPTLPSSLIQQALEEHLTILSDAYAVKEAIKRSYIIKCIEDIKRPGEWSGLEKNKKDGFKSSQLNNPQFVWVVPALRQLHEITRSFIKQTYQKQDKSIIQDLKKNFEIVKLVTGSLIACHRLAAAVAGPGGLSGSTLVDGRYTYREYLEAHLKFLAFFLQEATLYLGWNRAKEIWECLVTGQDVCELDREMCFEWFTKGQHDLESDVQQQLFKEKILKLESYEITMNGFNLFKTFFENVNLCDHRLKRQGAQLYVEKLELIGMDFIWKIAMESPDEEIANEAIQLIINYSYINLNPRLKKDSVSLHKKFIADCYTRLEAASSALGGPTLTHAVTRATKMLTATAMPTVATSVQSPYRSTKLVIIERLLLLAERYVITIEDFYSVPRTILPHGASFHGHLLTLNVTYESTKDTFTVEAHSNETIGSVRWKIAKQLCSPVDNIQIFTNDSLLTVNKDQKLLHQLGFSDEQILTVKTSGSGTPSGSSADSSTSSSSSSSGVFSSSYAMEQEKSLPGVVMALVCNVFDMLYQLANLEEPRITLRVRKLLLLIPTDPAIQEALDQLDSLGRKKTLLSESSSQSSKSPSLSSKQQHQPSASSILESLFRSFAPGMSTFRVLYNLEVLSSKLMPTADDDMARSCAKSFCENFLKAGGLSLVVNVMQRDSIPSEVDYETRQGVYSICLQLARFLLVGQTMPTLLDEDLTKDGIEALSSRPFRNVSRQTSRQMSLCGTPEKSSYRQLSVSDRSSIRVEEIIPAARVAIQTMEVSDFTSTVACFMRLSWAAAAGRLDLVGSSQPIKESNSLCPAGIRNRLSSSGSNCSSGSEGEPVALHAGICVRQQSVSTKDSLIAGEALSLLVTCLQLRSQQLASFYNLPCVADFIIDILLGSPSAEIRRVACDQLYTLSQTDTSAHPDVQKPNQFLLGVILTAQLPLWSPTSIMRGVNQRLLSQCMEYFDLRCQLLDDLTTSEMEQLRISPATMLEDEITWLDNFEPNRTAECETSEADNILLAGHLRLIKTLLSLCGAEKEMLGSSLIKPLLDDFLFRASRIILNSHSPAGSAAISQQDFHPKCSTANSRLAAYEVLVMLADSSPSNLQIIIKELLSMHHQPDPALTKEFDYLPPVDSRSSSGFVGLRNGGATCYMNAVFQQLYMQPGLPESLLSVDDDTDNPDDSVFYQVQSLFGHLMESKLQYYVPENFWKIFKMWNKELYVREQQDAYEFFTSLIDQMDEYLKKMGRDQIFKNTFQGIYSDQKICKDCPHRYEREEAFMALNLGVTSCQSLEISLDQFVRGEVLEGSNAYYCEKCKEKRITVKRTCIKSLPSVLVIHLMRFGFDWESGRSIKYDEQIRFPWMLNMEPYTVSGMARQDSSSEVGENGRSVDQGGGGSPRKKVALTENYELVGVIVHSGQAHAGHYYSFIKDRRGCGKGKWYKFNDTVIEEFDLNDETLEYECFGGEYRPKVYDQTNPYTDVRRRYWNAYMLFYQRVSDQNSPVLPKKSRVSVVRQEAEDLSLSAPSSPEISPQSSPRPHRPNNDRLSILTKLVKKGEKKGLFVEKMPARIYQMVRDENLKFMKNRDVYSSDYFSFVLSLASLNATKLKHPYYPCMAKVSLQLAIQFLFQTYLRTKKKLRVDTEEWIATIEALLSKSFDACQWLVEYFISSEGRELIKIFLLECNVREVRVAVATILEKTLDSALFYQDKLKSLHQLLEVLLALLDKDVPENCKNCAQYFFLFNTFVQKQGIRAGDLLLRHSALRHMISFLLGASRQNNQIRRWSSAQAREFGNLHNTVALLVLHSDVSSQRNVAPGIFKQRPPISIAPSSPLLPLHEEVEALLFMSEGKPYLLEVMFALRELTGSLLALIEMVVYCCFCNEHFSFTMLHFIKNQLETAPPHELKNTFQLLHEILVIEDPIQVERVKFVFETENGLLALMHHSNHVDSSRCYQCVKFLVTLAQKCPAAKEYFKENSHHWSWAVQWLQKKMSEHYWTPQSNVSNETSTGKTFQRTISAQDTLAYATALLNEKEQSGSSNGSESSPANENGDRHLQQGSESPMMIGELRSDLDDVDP
Outline: as §1

USP25 = biological target: T2, USP25 (UniProt Q9UHP3)
T2 sequence (whole entry): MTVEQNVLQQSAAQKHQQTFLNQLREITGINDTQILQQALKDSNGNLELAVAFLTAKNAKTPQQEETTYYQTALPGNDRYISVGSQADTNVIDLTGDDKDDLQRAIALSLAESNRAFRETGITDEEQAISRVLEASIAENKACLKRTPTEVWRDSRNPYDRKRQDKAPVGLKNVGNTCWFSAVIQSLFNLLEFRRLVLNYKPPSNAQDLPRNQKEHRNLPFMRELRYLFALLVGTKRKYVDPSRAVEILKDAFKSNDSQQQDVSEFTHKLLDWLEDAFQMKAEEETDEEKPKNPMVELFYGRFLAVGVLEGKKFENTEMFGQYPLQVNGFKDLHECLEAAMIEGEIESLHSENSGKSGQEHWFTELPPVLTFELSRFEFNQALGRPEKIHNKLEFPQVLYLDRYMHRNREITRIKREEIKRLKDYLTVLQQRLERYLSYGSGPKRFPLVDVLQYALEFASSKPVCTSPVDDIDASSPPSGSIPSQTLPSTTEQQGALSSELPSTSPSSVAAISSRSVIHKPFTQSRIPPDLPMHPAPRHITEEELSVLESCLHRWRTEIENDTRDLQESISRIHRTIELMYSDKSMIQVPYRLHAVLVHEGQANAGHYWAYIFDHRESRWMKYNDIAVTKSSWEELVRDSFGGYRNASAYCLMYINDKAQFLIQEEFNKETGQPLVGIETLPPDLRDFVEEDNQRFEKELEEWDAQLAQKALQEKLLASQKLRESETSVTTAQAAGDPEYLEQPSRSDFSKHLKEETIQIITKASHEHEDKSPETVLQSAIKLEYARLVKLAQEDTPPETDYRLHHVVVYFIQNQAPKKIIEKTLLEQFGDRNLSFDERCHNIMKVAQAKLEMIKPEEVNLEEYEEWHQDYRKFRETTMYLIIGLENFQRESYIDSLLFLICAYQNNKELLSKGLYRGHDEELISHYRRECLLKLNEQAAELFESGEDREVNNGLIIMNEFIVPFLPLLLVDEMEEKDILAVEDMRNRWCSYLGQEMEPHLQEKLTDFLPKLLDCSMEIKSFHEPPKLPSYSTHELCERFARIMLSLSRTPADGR
Outline: as §1

USP28 = biological target: T3, USP28 (UniProt Q96RU2)
T3 sequence (whole entry): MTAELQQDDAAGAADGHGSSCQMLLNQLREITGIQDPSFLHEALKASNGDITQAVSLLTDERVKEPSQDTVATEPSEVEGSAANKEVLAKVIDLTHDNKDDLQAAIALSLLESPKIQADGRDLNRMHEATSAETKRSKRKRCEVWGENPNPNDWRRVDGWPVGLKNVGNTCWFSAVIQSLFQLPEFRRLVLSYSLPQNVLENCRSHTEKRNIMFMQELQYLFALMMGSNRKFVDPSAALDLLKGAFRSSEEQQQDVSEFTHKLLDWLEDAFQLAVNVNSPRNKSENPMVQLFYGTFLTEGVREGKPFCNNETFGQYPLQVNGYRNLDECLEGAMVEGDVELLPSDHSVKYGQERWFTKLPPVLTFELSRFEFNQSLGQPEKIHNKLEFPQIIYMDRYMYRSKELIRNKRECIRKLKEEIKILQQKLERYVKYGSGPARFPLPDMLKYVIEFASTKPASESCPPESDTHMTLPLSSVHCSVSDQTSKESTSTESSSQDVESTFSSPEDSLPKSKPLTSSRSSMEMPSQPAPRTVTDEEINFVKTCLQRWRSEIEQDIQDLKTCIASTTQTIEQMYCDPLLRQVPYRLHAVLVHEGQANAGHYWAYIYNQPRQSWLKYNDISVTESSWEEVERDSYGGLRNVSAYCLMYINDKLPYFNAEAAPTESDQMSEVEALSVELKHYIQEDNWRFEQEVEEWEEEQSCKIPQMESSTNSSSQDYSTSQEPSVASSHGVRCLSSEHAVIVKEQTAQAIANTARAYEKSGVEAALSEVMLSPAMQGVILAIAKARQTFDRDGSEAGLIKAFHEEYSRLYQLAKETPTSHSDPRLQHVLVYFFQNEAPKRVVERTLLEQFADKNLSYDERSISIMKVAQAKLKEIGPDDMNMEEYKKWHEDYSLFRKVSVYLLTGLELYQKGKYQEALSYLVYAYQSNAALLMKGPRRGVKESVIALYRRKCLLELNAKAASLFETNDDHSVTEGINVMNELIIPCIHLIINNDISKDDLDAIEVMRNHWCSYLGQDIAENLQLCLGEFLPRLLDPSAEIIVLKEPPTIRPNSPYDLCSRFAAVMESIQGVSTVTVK
Outline: as §1

Measured: log2 ratio of Biotin-Ahx-Ub-VS probe labelling

CN(C)C(=O)c1ccc(CNC(=O)CCl)cc1
inactive: USP16 0.0806 | USP19 0.123 | USP24 0.117 | USP25 -0.513 | USP28 -0.359
